From PubChem BioAssay (NCI)
The panel holds about 83,000 compounds, 20% with a hit somewhere; the sample as a whole holds those more often.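 Negative percent growth values reflect cell death: -40 means 40% of the cells present at the start died, and -100 means all died.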 Unmarked numbers belong to inactive results. Activity calls are given as the source filed them. The calls were made as follows: active = growth percent below 10; inactive = the rest.

What was measured:
Assay in all cases: NCI-60 one-dose screen, 48 h (100 = growth as untreated, 0 = no growth, -100 = all killed)
Settings in all cases: 10 µM unless noted
HCT-15 colon = system: HCT-15 colon
HT29 colon = system: HT29 colon
SNB-75 CNS = system: SNB-75 CNS
SNB-19 CNS = system: SNB-19 CNS
U251 CNS = system: U251 CNS
PC-3 prostate = system: PC-3 prostate
SK-MEL-5 melanoma = system: SK-MEL-5 melanoma
UACC-62 melanoma = system: UACC-62 melanoma
LOX IMVI melanoma = system: LOX IMVI melanoma
SK-MEL-28 melanoma = system: SK-MEL-28 melanoma
SK-MEL-2 melanoma = system: SK-MEL-2 melanoma
EKVX NSCLC = system: EKVX NSCLC
SN12C renal = system: SN12C renal
UO-31 renal = system: UO-31 renal
TK-10 renal = system: TK-10 renal
ACHN renal = system: ACHN renal
CAKI-1 renal = system: CAKI-1 renal
A498 renal = system: A498 renal
CCRF-CEM leukemia = system: CCRF-CEM leukemia
MOLT-4 leukemia = system: MOLT-4 leukemia

SMILES	growth (HCT-15 colon)	growth (HT29 colon)	growth (SNB-75 CNS)	growth (SNB-19 CNS)	growth (U251 CNS)	growth (PC-3 prostate)	growth (SK-MEL-5 melanoma)	growth (UACC-62 melanoma)	growth (LOX IMVI melanoma)	growth (SK-MEL-28 melanoma)	growth (SK-MEL-2 melanoma)	growth (EKVX NSCLC)	growth (SN12C renal)	growth (UO-31 renal)	growth (TK-10 renal)	growth (ACHN renal)	growth (CAKI-1 renal)	growth (A498 renal)	growth (CCRF-CEM leukemia)	growth (MOLT-4 leukemia)
CC(Nc1c(C#N)cnc2ccc(-c3cnc(N)nc3)cc12)c1ccccc1 (stereo not given)	9.92% (active)	17.4%	18.9%	20.4%	21%	10.8%	-67.3% (active)	3.27% (active)	4.6% (active)	17.9%	2.77% (active)	0.82% (active)	14.7%	7.41% (active)	-20.7% (active)	14.6%	1.74% (active)	-38.6% (active)	19.1%	2.96% (active)
CCOC(=O)C(=O)CC(=O)N1C(=S)NC(=O)C1CC(C)C (stereo not given)	94.8%	113%	100%	99.9%	105%	103%	95.6%	96.3%	98%	99.6%	111%	98.2%	97.6%	84%	106%	103%	102%	98.6%	100%	108%
C[C@H]1c2[nH]c3ccccc3c2C[C@H]2C(=O)N(CCCCCCC(=O)NO)CC(=O)N21	99.3%	86.8%	82.1%	84.8%	85.2%	77.7%	83%	69.6%	-8.74% (active)	78.9%	76.3%	85.3%	88.5%	83.3%	90.3%	90.1%	87.8%	83.2%	36.9%	52.3%
O=c1[nH]c2ccccc2cc1CSc1ccccc1Nc1nccc(-c2ccc(Cl)cc2)n1	101%	109%	71.7%	98.8%	104%	87.9%	96.6%	77.1%	96.3%	107%	113%	88.6%	94.9%	83.3%	115%	81.5%	80.6%	85.5%	101%	100%
CCNC(=O)N1CCc2cc(OC)c(OCCc3ccc(OC)cc3)cc2C1c1ccc(Cl)cc1C (stereo not given)	9.66% (active)	2.45% (active)	37.9%	26%	13.1%	26.1%	-10.8% (active)	22.8%	8.72% (active)	43.3%	14.7%	37%	18.6%	28.2%	54.2%	23.1%	23.3%	-12.8% (active)	38.2%	23.6%
COc1ccc(S(=O)(=O)NCCCNc2nccc(-c3[nH]c(-c4ccccc4)nc3-c3ccc(Cl)c(O)c3)n2)cc1	93.7%	73.8%	108%	105%	83.3%	66.4%	56.9%	18.1%	56.9%	23.5%	15.4%	113%	84.2%	116%	126%	96.2%	102%	116%	40.3%	51.2%
COc1ccc(-c2nn(-c3ccc(S(C)(=O)=O)cc3)cc2/C=N/O)cc1	103%	106%	127%	105%	106%	102%	98.7%	96.6%	102%	96.1%	109%	104%	98.9%	97%	124%	95.3%	111%	116%	99.6%	103%
Cc1cccc2c3c(sc12)C(c1ccc(Cl)cc1)c1c(nc(CC(=O)Nc2ccccc2)[nH]c1=O)O3 (stereo not given)	47.5%	73.6%	30.8%	64.5%	54.2%	43.3%	91.7%	27%	56.1%	56.5%	68.4%	63.7%	71.9%	50.9%	132%	47.3%	41.1%	41.5%	59%	83.4%
O=C1[C@H]2Cc3c([nH]c4ccccc34)[C@@H](c3ccc(Br)cc3)N2C(=O)CN1C1CCN(CC2CCCCC2)CC1	-91.2% (active)	-71.1% (active)	-1.64% (active)	4.34% (active)	-90.8% (active)	-52.3% (active)	-99.8% (active)	42.3%	-87.1% (active)	-95.5% (active)	16.7%	-79.2% (active)	-96.9% (active)	12.3%	-85.2% (active)	-95.1% (active)	-32.9% (active)	-15.4% (active)	-27.9% (active)	-43.5% (active)
CCCn1cnc2c(c1=N)C(c1ccc(Cl)cc1)c1sc3c(CC)cccc3c1O2 (stereo not given)	17.6%	-5.38% (active)	-1.58% (active)	23.1%	14.3%	3.88% (active)	31%	12.8%	29.3%	57.8%	22.5%	43%	27.8%	32.4%	61.1%	35.3%	32.2%	-8.25% (active)	0.961% (active)	10%
O=S(=O)(NCCNc1nccc(-n2cnc3ccccc32)n1)c1ccc(Cl)cc1	96.6%	103%	79.4%	97.7%	102%	103%	99.4%	86.4%	93.5%	101%	109%	92.2%	96.6%	81.6%	101%	96.4%	87.4%	84.8%	103%	103%
Fc1ccc(-c2cc3nc(C(Cl)Cl)nc(-c4ccc(F)cc4)n3n2)cc1	8.52% (active)	-6.96% (active)	-11.6% (active)	1.89% (active)	-39.8% (active)	16.8%	76.5%	44%	55.7%	-5.14% (active)	108%	7.26% (active)	49.2%	29.3%	13.2%	-41.1% (active)	-18.3% (active)	-53.1% (active)	33.1%	12.4%
CC(=O)C1=C(C)NC(NN)=NC1c1cccc(Cl)c1 (stereo not given)	102%	111%	95.9%	103%	95%	96.9%	106%	93.9%	111%	106%	112%	96.4%	98.2%	85.9%	152%	99.4%	91%	93.2%	97%	96.8%
COC(=O)C1(C)CCC[C@]2(C)[C@H]3C[C@H]4C(C(C)C)=C[C@]3(CC[C@@H]12)[C@H]1[C@@H]4[C@@H](OC(=O)c2ccco2)CC[C@@H]1OC(=O)c1ccco1 (stereo not given in full)	107%	116%	97.8%	98.4%	100%	87.9%	102%	92.6%	111%	104%	107%	99.1%	101%	101%	105%	112%	95.8%	115%	105%	103%
COc1cc(Nc2c(C#N)cnn3cc(-c4cnn(CC(C)(C)O)c4)cc23)ccc1Cl	29.9%	54.3%	55.5%	88.1%	67.2%	62.4%	65.3%	46%	31%	86%	61.1%	43.4%	23.5%	11.6%	23.3%	18%	9.46% (active)	-24.4% (active)	32.6%	36.7%
NC(N)=Nc1ccc(Oc2cccc(Nc3ccc(Br)c(C(F)(F)F)c3)c2)cc1	69.9%	11.5%	27.1%	-15.9% (active)	-78.9% (active)	1.98% (active)	22.5%	7.23% (active)	-97.1% (active)	58.3%	35.6%	25.5%	-21.3% (active)	75.2%	54.9%	68.3%	39.8%	0.698% (active)	3.83% (active)	9.79% (active)
